The text below walks through data of PubChem BioAssay (EPA / NIEHS).

Assay [1] concerns the target human Norepinephrine Transporter (NET), SLC6A2 (gene 6530) (UniProt P23975). Kind of assay: NVS_TR_hNET: NovaScreen (NVS) Transporter Assay for human Norepinephrine Transporter (NET) (AID 2283377).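 Note: cell-free membrane protein extracted from CHO cells expressing human NET.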 The gist of the method: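 Scintillation counts of filter-retained radioligand served as the readout, taken 1 h post-dosing in a cell-free CHO-derived system. Test chemicals ran first at 25 uM in duplicate; confirmed hits were retested across concentrations.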

Assay [2] has as its target Estrogen receptor beta (Homo sapiens) (UniProt Q92731). The experiment in a line: OT_ER_ERbERb_1440: Odyssey Thera (OT) 24-hour HEK293T Protein-Complementation Assay for Estrogen Receptor-beta/-beta Homodimer (AID 2283380).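 Note: fluorescence gain from ER beta LBD homodimer complementation read by laser scanning cytometry; scored as signal increase over DMSO baseline for both agonists and antagonists.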 An outline of the steps: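 Fluorescence increase, nuclear for agonists or whole-cell for antagonists, relative to DMSO vehicle, quantified by laser scanning cytometer after fixation and Draq5 staining. Readout from 24 h treatment of HEK293T cells carrying complementation-paired ER beta LBD (aa 310-547).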

In assay [3] the target is Estrogen receptor (Homo sapiens) (UniProt P03372). The experiment in a line: OT_ERa_GFPERaERE_0480: Odyssey Thera (OT) 8-hour HeLa Transcription Induction Assay for Estrogen Receptor (AID 2283381; active = hit-call score of the fitted dose curve at least 0.9, where 1 is the maximum; inactive = score below 0.9). The gist of the method: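 Cells (HeLa) receive compound; after 8 h, reporter fluorescence is imaged and quantified by high-content analysis. Gain-of-signal relative to DMSO gives the endpoint.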

For assay [4] the target is unchanged. Kind of assay: OT_ERa_GFPERaERE_0120: Odyssey Thera (OT) 2-hour HeLa Transcription Induction Assay for Estrogen Receptor (AID 2283382). The gist of the method:
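Measures ESR1 pathway reporter gain-of-signal in HeLa cells after a 2-hour treatment, detected as fluorescent protein induction by microscopy, DMSO as baseline.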

Assay [5] concerns the target Retinoic acid receptor RXR-alpha (Homo sapiens) (UniProt P19793). The experiment in a line: OT_NURR1_NURR1RXRa_0480: Odyssey Thera (OT) 8-hour HEK293T Protein Complementation Assay for Nurr1/retinoid X receptor (RXR) (AID 2283385). The gist of the method: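 Compounds are applied to HEK293T cells carrying Nurr1 and RXRα linked to reporter fragments. After 8 h, fluorescence intensity reports heterodimer formation, with DMSO as baseline.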

The target is the same in assay [6]. Kind of assay: OT_NURR1_NURR1RXRa_1440: Odyssey Thera (OT) 24-hour HEK293T Protein Complementation Assay for Nurr1/retinoid X receptor (RXR) (AID 2283386). An outline of the steps: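 Measured as fluorescence from a reconstituted split reporter, this 24 h HEK293T complementation assay scores compound-induced gain of Nurr1/RXRα association relative to DMSO.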
Assay [7] concerns the target Peroxisome proliferator-activated receptor gamma (Homo sapiens) (UniProt P37231). The experiment in a line: OT_PPARg_PPARgSRC1_0480: Odyssey Thera (OT) 8-hour Protein-Complementation Assay for Peroxisome Proliferator-activated Receptor Gamma / SRC-1 Co-activator (AID 2283387).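 Note: nuclear to cytoplasmic split Venus YFP fluorescence ratio reporting PPARg SRC-1 interaction.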 The gist of the method:
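Split-YFP (IFP1/IFP2) PPARg/SRC-1 reporter, HEK293T, 37 °C, 5% CO2; 8 h compound; formaldehyde fix + Draq5; high-content imaging, N/C ratio, ≥350 cells/image, positive direction vs DMSO.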

For assay [8] the target is unchanged. Kind of assay: OT_PPARg_PPARgSRC1_1440: Odyssey Thera (OT) 24-hour Protein-Complementation Assay for Peroxisome Proliferator-activated Receptor Gamma/ SRC-1 Co-activator (AID 2283388).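 Note: nuclear to cytoplasmic ratio of reconstituted Venus YFP fluorescence in fixed imaged cells.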 An outline of the steps: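 Protein-fragment complementation between PPARg and coactivator SRC-1 was measured by fluorescence imaging in transiently transfected HEK293T cells after 24 h treatment. Signal was quantified as N/C ratio in the 488 nm channel, with DMSO as negative control.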

Assay [9] can be described thus: CEETOX_H295R_11DCORT: CeeTox H295R High-throughput Steroidogenesis Assay for 11-Deoxycortisol (11DCORT) (AID 2283432; active = hit-call score of the fitted dose curve at least 0.9, where 1 is the maximum; inactive = score below 0.9;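 for AC50: human adrenal H295R cells prestimulated with 10 µM forskolin for 48 h; 11-deoxycortisol secreted into the medium measured by LC-MS/MS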). Particulars: actives raise or lower the signal. The gist of the method: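 Steroidogenesis in human H295R cells: 48 h chemical exposure after forskolin priming, 11-deoxycortisol measured by LC-MS/MS.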
Assay [10] in a line: CEETOX_H295R_OHPREG: CeeTox H295R High-throughput Steroidogenesis Assay for OH-Pregnenolone (OHPREG) (AID 2283434; active = hit-call score of the fitted dose curve at least 0.9, where 1 is the maximum; inactive = score below 0.9). Particulars: actives raise or lower the signal. The gist of the method: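 Hormone levels in spent medium were measured by tandem mass spectrometry following liquid-liquid extraction. Cells (H295R) had been forskolin-stimulated (10 uM, 48 h) before a 48 h chemical exposure at 0.1% DMSO, with activity fitted in both directions against DMSO.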

The nature of assay [11]: CEETOX_H295R_OHPROG: CeeTox H295R High-throughput Steroidogenesis Assay for OH-Progesterone (OHPROG) (AID 2283435; active = hit-call score of the fitted dose curve at least 0.9, where 1 is the maximum; inactive = score below 0.9;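 for AC50: 17alpha-hydroxyprogesterone secreted into medium measured by HPLC-MS/MS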). The settings on record: actives raise or lower the signal. An outline of the steps: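 Secreted 17alpha-hydroxyprogesterone is read by tandem MS from media of forskolin-primed H295R cells dosed with chemical for 48 h. Activity is fitted in both directions against DMSO baseline; cytotoxic concentrations are re-tested diluted.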

The nature of assay [12]: CEETOX_H295R_CORTIC: CeeTox H295R High-throughput Steroidogenesis Assay for Corticosterone (CORTIC) (AID 2283437; active = hit-call score of the fitted dose curve at least 0.9, where 1 is the maximum; inactive = score below 0.9;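 note: corticosterone secreted into medium quantified by mass spectrometry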). Particulars: actives raise or lower the signal. An outline of the steps: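 Corticosterone secreted into medium is measured by reverse-phase HPLC with tandem MS following liquid-liquid extraction. Cells are forskolin-stimulated (10 uM, 48 h) before 48 h test exposure; activity fitted in both directions against DMSO.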

A short description of assay [13]: CEETOX_H295R_CORTISOL: CeeTox H295R High-throughput Steroidogenesis Assay for Cortisol (AID 2283438; active = hit-call score of the fitted dose curve at least 0.9, where 1 is the maximum; inactive = score below 0.9;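 note: cortisol secreted into medium quantified by LC-MS/MS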). Particulars: actives raise or lower the signal. The gist of the method:
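Human adrenocortical H295R cells (passage ≤10) received test chemicals for 48 h after forskolin priming. Secreted cortisol was measured by LC-MS/MS.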

A short description of assay [14]: CEETOX_H295R_DOC: CeeTox H295R High-throughput Steroidogenesis Assay for DOC (AID 2283439; active = hit-call score of the fitted dose curve at least 0.9, where 1 is the maximum; inactive = score below 0.9). The settings on record: actives raise or lower the signal. The gist of the method:
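Secreted DOC was quantified from H295R media by HPLC-MS/MS after 48 h chemical exposure following 48 h forskolin (10 uM) prestimulation. Values were fitted in both directions relative to DMSO, the negative control and baseline.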

A short description of assay [15]: CEETOX_H295R_ESTRADIOL: CeeTox H295R High-throughput Steroidogenesis Assay for Estradiol (AID 2283440; active = hit-call score of the fitted dose curve at least 0.9, where 1 is the maximum; inactive = score below 0.9;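 note: estradiol secreted into medium quantified by LC-MS/MS after dansyl derivatisation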). The settings on record: actives raise or lower the signal. An outline of the steps: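 Estradiol secreted into the medium was measured by tandem mass spectrometry after liquid-liquid extraction and dansylation. Human H295R cells had been forskolin-primed (10 uM, 48 h) before a 48 h chemical exposure with 0.1% DMSO.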

For assay [16], the target named is mouse Estrogen Receptor alpha (Era), Esr1 (gene 13982) (UniProt P19785). The experiment in a line: NVS_NR_mERa: NovaScreen (NVS) Nuclear Receptor Binding Assay for mouse Estrogen Receptor alpha (Era) (AID 2283378).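 Note: hit means loss of bound radioligand signal relative to DMSO.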 An outline of the steps:
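Extracted mouse Era incubated with tritiated or iodinated radioligand plus test chemical, 18 h. Bound fraction separated on filters, counted by scintillation. DMSO = negative control/baseline; duplicate single-point at 25 uM, then concentration-response follow-up.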

Assay [17] has as its target Agonist Androgen Response Element (ARE), AR (gene 367) (UniProt P10275). Kind of assay: OT_AR_ARELUC_AG_1440: Odyssey Thera (OT) 24-hour CHO-K1 Luciferase Assay for Agonist Androgen Response Element (ARE) (AID 2283379). An outline of the steps: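 Agonist mode, 24 h exposure in CHO-K1 ARE-luciferase cells; values reflect luminescence induction over vehicle.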
Assay [18] can be described thus: CEETOX_H295R_ANDR: CeeTox H295R High-throughput Steroidogenesis Assay for Androstenedione (ANDR) (AID 2283436; active = hit-call score of the fitted dose curve at least 0.9, where 1 is the maximum; inactive = score below 0.9;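 note: human H295R adrenal cells exposed for 48 h with androstenedione measured in medium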). Particulars: actives raise or lower the signal. An outline of the steps:
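Read-out is androstenedione secreted into medium, measured by tandem mass spectrometry after liquid-liquid extraction. Cells were H295R, dosed for 48 h per modified OECD 456; activity fitted in both directions relative to DMSO.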

In assay [19] the target is Bile acid receptor (Homo sapiens) (UniProt Q96RI1). Kind of assay: OT_FXR_FXRSRC1_0480: Odyssey Thera (OT) 8-hour HEK293T Protein-Complementation Assay for Farnesoid X receptor/SRC-1 Co-activator (AID 2283383). An outline of the steps:
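Co-activator recruitment to FXR was measured in living HEK293T cells, where interaction of the two fused partners restored an active fluorescent reporter. Signal gain after 8 h treatment was referenced to DMSO.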

The target is the same in assay [20]. Kind of assay: OT_FXR_FXRSRC1_1440: Odyssey Thera (OT) 24-hour HEK293T Protein-Complementation Assay for Farnesoid X receptor/SRC-1 Co-activator (AID 2283384). The gist of the method:
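Cell-based binding reporter: interaction of FXR with SRC-1 brings reporter fragments together, giving a fluorescence signal read 24 h after dosing of HEK293T cells.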

Values joined by “and” are separate entries in the source; they are usually repeats but may differ in a detail not shown here. Equal values may be shown once. Records with an inconclusive call do not appear. The source holds several records for some structures; these can differ, active in one and inactive in another. Active and inactive are the calls of the source. Rule for the calls, unless noted: active = hit-call score of the fitted dose curve at least 0.9, where 1 is the maximum; inconclusive = response in the unintended direction; inactive = score below 0.9.

Agonist Androgen Response Element (ARE), AR (gene 367), sequence (P10275 whole entry, looked up): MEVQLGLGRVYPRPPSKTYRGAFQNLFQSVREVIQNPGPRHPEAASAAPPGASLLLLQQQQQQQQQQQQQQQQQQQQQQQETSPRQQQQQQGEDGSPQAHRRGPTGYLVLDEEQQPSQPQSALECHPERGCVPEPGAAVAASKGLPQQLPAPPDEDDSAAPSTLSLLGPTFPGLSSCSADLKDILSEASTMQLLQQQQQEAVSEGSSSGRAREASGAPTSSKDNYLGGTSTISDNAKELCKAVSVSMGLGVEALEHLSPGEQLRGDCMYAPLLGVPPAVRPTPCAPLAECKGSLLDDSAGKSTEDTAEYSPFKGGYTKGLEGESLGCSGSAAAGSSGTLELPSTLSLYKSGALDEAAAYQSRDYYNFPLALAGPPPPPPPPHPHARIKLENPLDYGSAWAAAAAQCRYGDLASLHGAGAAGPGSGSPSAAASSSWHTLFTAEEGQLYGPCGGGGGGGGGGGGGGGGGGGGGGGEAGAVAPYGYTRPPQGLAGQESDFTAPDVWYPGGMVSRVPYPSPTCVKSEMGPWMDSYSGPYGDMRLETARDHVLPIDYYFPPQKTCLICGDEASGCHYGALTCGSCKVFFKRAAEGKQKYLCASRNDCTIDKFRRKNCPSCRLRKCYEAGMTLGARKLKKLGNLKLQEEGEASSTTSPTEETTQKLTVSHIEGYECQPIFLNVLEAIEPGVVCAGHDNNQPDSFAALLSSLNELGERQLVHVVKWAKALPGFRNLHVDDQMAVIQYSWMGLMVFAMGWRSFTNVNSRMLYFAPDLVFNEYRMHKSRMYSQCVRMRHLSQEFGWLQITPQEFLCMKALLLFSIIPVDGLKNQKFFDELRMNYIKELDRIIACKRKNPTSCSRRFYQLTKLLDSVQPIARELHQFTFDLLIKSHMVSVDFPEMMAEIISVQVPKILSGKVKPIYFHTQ
Peroxisome proliferator-activated receptor gamma (Homo sapiens), sequence (P37231 whole entry, looked up): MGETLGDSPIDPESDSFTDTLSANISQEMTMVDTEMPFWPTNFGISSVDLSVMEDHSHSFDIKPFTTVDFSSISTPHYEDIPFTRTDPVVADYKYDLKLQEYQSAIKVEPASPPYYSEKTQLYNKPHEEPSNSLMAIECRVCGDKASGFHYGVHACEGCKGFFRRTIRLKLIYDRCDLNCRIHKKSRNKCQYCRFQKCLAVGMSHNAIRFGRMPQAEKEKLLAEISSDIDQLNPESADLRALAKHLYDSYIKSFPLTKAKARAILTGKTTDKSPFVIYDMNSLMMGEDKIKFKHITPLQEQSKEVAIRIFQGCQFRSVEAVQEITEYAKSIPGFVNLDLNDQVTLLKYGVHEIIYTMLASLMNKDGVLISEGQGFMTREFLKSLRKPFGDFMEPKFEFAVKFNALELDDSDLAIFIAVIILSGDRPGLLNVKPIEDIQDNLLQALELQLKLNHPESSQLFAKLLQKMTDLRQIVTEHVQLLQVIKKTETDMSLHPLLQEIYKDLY
Estrogen receptor (Homo sapiens), sequence (P03372 whole entry, looked up): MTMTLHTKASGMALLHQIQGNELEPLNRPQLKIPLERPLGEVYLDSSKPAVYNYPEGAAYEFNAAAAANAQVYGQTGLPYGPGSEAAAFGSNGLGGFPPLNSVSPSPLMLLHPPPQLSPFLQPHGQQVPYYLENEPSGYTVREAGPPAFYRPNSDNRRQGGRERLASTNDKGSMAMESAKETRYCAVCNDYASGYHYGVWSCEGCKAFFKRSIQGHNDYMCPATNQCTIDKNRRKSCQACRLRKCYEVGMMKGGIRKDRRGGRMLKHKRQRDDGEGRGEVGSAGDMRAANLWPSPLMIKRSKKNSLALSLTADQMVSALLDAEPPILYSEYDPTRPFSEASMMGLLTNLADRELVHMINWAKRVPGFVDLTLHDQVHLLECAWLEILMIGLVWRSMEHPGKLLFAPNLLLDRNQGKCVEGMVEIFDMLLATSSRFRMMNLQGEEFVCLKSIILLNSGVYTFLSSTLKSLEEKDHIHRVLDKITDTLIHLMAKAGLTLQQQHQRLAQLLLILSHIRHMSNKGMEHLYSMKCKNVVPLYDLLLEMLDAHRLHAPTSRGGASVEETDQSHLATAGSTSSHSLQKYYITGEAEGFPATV
Retinoic acid receptor RXR-alpha (Homo sapiens), sequence (P19793 whole entry, looked up, the tested form may be a part): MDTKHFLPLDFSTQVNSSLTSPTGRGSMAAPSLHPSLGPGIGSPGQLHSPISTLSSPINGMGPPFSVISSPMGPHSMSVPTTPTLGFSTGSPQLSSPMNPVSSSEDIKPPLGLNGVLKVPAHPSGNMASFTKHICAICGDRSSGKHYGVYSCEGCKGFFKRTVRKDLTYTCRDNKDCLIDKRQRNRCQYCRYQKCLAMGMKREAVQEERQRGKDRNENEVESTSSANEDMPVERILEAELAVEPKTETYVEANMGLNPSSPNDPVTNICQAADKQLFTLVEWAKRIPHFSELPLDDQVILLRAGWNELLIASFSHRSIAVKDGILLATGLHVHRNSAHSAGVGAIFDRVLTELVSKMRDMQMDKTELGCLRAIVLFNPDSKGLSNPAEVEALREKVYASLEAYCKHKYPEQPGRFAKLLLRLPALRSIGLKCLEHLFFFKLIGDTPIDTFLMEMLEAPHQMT
Bile acid receptor (Homo sapiens), sequence (Q96RI1 whole entry, looked up, the tested form may be a part): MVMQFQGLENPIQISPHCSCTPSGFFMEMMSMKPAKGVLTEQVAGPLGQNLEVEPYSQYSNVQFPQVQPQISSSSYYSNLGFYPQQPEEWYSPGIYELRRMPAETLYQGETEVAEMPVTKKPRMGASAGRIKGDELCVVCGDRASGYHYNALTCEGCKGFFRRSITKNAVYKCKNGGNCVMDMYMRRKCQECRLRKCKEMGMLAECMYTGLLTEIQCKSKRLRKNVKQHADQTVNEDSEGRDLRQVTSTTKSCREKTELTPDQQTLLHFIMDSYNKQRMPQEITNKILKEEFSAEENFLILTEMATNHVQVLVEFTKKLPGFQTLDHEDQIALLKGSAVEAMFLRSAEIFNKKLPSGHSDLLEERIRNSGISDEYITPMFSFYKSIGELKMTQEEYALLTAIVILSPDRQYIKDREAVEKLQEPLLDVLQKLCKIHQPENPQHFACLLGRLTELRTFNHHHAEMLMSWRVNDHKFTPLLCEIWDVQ
mouse Estrogen Receptor alpha (Era), Esr1 (gene 13982), sequence (P19785 whole entry, looked up): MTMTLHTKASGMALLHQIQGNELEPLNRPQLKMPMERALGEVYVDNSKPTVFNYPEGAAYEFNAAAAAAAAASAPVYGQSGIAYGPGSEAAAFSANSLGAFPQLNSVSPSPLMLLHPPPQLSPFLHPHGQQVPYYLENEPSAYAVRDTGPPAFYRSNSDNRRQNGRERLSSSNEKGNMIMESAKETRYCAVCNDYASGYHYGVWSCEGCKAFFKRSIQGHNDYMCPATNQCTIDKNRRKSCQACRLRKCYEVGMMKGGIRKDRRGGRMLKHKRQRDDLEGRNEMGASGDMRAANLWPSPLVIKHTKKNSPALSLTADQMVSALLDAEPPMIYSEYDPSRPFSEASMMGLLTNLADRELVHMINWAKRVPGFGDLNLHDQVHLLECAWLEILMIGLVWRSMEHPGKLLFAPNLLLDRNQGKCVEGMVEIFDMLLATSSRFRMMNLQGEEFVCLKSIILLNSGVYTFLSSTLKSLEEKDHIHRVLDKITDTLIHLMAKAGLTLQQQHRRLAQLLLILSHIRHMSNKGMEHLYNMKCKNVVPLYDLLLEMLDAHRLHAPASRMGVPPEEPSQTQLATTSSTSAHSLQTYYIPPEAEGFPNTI
Estrogen receptor beta (Homo sapiens), sequence (Q92731 whole entry, looked up, the tested form may be a part): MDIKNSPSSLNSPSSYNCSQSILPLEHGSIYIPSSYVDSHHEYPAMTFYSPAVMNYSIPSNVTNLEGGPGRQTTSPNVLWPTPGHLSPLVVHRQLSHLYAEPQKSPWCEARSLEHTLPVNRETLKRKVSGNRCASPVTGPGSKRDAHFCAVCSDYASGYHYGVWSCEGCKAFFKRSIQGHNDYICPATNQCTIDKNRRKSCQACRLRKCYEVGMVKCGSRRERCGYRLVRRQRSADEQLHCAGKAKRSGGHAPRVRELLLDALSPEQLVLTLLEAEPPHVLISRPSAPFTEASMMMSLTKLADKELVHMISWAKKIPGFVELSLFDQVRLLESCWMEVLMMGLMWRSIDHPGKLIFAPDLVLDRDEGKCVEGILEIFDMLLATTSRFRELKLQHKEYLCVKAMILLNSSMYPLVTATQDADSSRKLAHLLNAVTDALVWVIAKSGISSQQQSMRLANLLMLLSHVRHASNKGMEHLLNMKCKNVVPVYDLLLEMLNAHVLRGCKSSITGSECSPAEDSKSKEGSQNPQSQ
human Norepinephrine Transporter (NET), SLC6A2 (gene 6530), sequence (P23975 whole entry, looked up): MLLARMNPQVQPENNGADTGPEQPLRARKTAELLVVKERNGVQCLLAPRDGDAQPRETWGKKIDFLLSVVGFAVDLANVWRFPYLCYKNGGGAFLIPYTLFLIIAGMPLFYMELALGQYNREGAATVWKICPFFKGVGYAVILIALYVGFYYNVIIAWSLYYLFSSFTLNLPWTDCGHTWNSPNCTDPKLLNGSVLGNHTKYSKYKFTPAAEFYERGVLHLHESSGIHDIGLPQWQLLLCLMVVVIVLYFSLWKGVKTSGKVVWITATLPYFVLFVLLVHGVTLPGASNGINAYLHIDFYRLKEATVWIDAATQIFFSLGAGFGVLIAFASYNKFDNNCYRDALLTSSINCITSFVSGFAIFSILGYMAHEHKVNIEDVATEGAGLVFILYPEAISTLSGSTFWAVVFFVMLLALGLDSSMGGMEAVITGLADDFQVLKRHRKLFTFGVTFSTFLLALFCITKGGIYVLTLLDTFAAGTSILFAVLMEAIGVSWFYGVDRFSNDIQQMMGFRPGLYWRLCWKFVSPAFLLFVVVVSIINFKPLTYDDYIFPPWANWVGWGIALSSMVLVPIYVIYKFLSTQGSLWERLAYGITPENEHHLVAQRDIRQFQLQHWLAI

Broadly, the AC50 is the concentration giving half of the maximal activity seen. `CC#Cc1cc(C)nc(Nc2ccccc2)n1`: the result in assay [1], in assay [2], in assay [3], in assay [4], in [5] and in assay [6] was inactive. Further, the molecule was called inactive in assay [7], in assay [8], in assay [9], in assay [10], in [12] and in [13]. In addition, the call in [14] and in [15] was inactive. The concentration at half-maximal activity (AC50) in assay [11] was 34.8 µM (active).

Regarding `CCC(=O)O[C@H]1CC[C@H]2[C@@H]3CCC4=CC(=O)CC[C@]4(C)[C@H]3CC[C@]12C`, the result in assay [16], in assay [2], in [3], in assay [4], in assay [5] and in assay [6] was inactive. The outcome in assay [7], in assay [8] and in [12] was inactive. Moreover, the AC50 is 3.34 nM (active) and 0.907 nM (active) and 1.93 nM (active) in [17]; 12.7 µM (active) and 3.36 µM (active) and 12.8 µM (active) in assay [2]; 12.3 µM (active) in [3]; 42.7 µM (active) and 57.9 µM (active) in assay [5]; 73.3 µM (active) and 73.7 µM (active) and 78.4 µM (active) in [6]; 75.1 µM (active) in [9]. Moreover, the AC50 in [10] is 34.1 µM (active); in assay [11], 3.14 µM (active); in assay [18], 22.8 µM (active); in [13] it was 30.7 µM (active); in assay [14] it was 1.77 µM (active); in assay [15] it was 0.643 µM (active).

Regarding `C[C@]12CCC(=O)C=C1CC[C@@H]1[C@@H]2CC[C@@]2(C)[C@H]1CC[C@]2(C)O`, the molecule was called inactive in [16], in [3], in assay [4], in [19], in [20] and in assay [5]. The outcome in assay [6], in [7], in assay [8], in [12] and in assay [14] was inactive. For the same molecule, the half-maximal activity concentration (AC50) is 16.1 µM (active) and 16.7 µM (active) and 11.7 µM (active) in assay [19]; 23.5 µM (active) and 27.9 µM (active) and 33.2 µM (active) in [20]; 11 µM (active) in assay [9]; 5.59 µM (active) in [10]; 0.807 µM (active) in [11]; 7.76 µM (active) in [13].

With `Oc1c(Cl)c(Cl)c(Cl)c(Cl)c1Cl`, the outcome in [16], in assay [3], in [4], in assay [5], in assay [6] and in assay [7] was inactive. Also, in assay [8], the molecule was called inactive.

As for `O=C(O)C(F)(F)C(F)(F)C(F)(F)C(F)(F)C(F)(F)C(F)(F)C(F)(F)C(F)(F)F`, the result in assay [1], in [16], in assay [2], in assay [3], in [4] and in [20] was inactive. In addition, the molecule was classed as inactive in assay [5], in assay [7] and in assay [8].

In the case of `Clc1ccc(C(c2ccccc2Cl)C(Cl)(Cl)Cl)cc1` (centres undefined), the half-maximal activity concentration (AC50) was 0.0517 µM (active) in [16]; 2.14 µM (active) and 2.1 µM (active) and 2.35 µM (active) in assay [2]; 54.9 µM (active) and 58.4 µM (active) and 63.9 µM (active) in assay [5]; 59.9 µM (active) in assay [6]. Further, the molecule was classed as inactive in assay [16], in assay [6], in assay [7], in [8], in assay [9] and in assay [10]. The outcome in assay [11], in [12], in [13], in assay [14] and in [15] was inactive.
